Assay outcomes (PubChem BioAssay)
Hits are enriched below; roughly 19% of the tested compounds scored in any of these assays.
HT1080 IDH1KD tx = HT-1080 IDH1 knockdown cell toxicity (counter line) | HT-1080 IDH1 knockdown viability, ATP luminescence, 48 h | 2% of 360,000 active | Potency, µM (doses to about 46.1 µM), for the others: at the highest dose activity, negative = toxicity, usual class: cytotoxic | AID 686971;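 note: potency is the fitted concentration of half-maximal effect; 0% = DMSO wells and -100% = cell-free medium wells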
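In this qHTS, HT-1080 cells depleted of IDH1 are exposed for 48 h at 37 °C to compound titrations. Toxicity is scored from CellTiter-Glo luminescence, with DMSO as full viability and medium alone as none.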
DT40 TDP1 no CPT = qHTS for Inhibitors of human tyrosyl-DNA phosphodiesterase 1 (TDP1): qHTS in cells in absence of CPT; 15% of 420,000 active; Potency, µM (titrated, usually from 46.2 µM), for inactives: top-dose activity change, negative = growth inhibition, most hits filed as inhibitors; DT40 Tdp1-/- hTDP1 cells, no CPT, ATP luminescence, 48 h; note: potency is the fitted concentration of half-maximal effect; nearly all actives have a fitted effect of over 55% in size
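Cells were dispensed at 400 per well, compounds added by pin tool, plates incubated ≥48 hr at 37 °C, then CellTiter-Glo added for 30 min at room temperature before luminescence reading. Line: DT40 Tdp1-/- complemented with hTDP1; camptothecin omitted.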
IL-1B inflam inh = inflammasome signaling inhibition, IL-1 beta readout | THP-1 LPS/ATP IL-1B secretion, AlphaLISA, 16 h; hits give low values | activity change, % at 57.5 µM | 4.7% of 360,000 active; in the data active = activity change below about -50%; inconclusive = mostly about -30% to -49%
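Secreted IL-1B measured by AlphaLISA bead assay after 16 h compound exposure of THP-1 cells; compounds (final up to 57.5 uM) added 1 h before LPS (250 ng/mL) and ATP (1.25 mM) stimulation; lower signal means less secretion.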
DT40 TDP1 CPT = growth inhibition of DT40 Tdp1-/-;hTDP1 cells with camptothecin (screen for TDP1 inhibitors); Potency, µM (series often up to 46.2 µM), inactives show at the top dose activity change, negative = growth inhibition, usual class: inhibitors; AID 686979; chicken DT40 Tdp1-/-;hTDP1 cells + 20 nM CPT, ATP luminescence, 48 h; 12% of 420,000 active; note: potency is the fitted concentration of half-maximal effect; nearly all actives have a fitted effect of over 55% in size
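Chicken DT40 Tdp1-/- cells complemented with human TDP1, 400 cells/well, exposed to compounds plus 20 nM camptothecin for at least 48 h at 37 C; viability read as ATP content by CellTiter-Glo luminescence.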
HT1080-NT tox = kills 2HG-producing HT-1080-NT fibrosarcoma cells; 1.6% of 360,000 active; HT-1080-NT fibrosarcoma viability, CellTiter-Glo ATP luminescence, 48 h; Potency, µM (top dose mostly 46.1 µM), inactives show at the top dose activity, negative = less viability, actives largely listed as cytotoxic;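 note: NT is the 2HG producing partner of a matched IDH1 knockdown line; potency is the fitted concentration of half-maximal effect; 0% = DMSO-treated cells and -100% = media-only wells without cells; nearly all actives have a fitted effect of over 55% in size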
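HT-1080-NT; 750 cells/well; 5% FBS RPMI; 48 h compound, 37 degrees C; CellTiter-Glo luminescence; curve fitting and curve-class assignment.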
Starred values were filed as active, the others as inactive; ? = inconclusive; · = no result given; [ ] = another dose, or the depositor's remark. Unless noted, calls come from the whole dose curve; as a rule, active = well fitted curve in the direction sought with a large enough effect; inconclusive = small, poorly fitted or top-dose-only effect, or another doubt; inactive = no such curve, though single readings can be large; an effect the other way counts as inactive or inconclusive. Unless noted, % is set by controls: 0 for no effect and ±100 for the full control effect.

SMILES	HT1080 IDH1KD tx	DT40 TDP1 no CPT	IL-1B inflam inh	DT40 TDP1 CPT	HT1080-NT tox
Cc1cc(NC(=O)COc2cccc(Oc3ccccc3)c2)no1	?	?	27	13µM*	?
O=C(Cn1c(=O)n(CC2CCCO2)c(=O)c2ccccc21)Nc1ccc(F)cc1F (stereo unspecified)	·	-18%	·	-7%	·
Cc1cc(C)nc(N2CCN(C(=O)c3ccc(S(=O)(=O)N4CCCCCC4)cc3)CC2)n1	15%	16µM*	14	26µM*	5%
COc1ccccc1Nc1nc(-c2ccc(F)cc2)c2c(n1)-c1ccccc1OC2	·	-19%	·	-5%	·
NC(=O)[C@H]1CC2(CC(c3cccc(NC(=O)COc4ccc(Cl)cc4)c3)=NO2)CN1C(=O)C(c1ccccc1)c1ccccc1 (stereo partly specified)	?	13µM*	?	6.5µM*	?
CCOc1cccc(/C=N/NC(=O)c2cc(C3CC3)[nH]n2)c1O	-28%	23µM*	94	?	?
COc1ccc(C(=O)COC(=O)/C=C/c2ccccc2)c(OC)c1	11%	9%	-18	-3%	0%
Cc1ccc(C)c(C(=O)COC(=O)C2CCN(c3ccc(C(F)(F)F)cn3)CC2)c1	-3%	?	7	-5%	-4%
Cc1c(C(=O)N(CCO)C(C)C)cnn1-c1ncc2c(n1)-c1ccccc1CCC2	·	?	·	4%	·
CCc1nc2c(OCc3cc(Cl)cc(Cl)c3)cccn2c1N(C)C(=O)c1ccc(C)cc1	?	?	-57*	16µM*	?
Cc1nc(N[C@@H](Cc2ccccc2)C(=O)O)c2oc3ccccc3c2n1	7%	-27%	35	-30%	-2%
O=C(OCC1OC(n2ncc(=O)[nH]c2=O)C(OC(=O)c2ccccc2)C1OC(=O)c1ccccc1)c1ccccc1 (stereo unspecified)	-1%	?	6	16µM*	-5%
O=C(/C=C/c1ccc(Cl)cc1Cl)N1CCN(c2ccc([N+](=O)[O-])c(N3CCOCC3)c2)CC1	7%	23µM*	0	?	-3%
COCC(=O)Nc1cc(C(=O)N2CC3CCCC2C3)c2c(c1)nc(-c1ccncc1)n2C (stereo unspecified)	·	-7%	·	6%[9.04 µM]	·
O=C(Nc1ccc(Cc2ccncc2)cc1)C1CCC(N2C(=O)C3C4C=CC(C5CC45)C3C2=O)CC1 (stereo unspecified)	?	15µM*	0	18µM*	?
COc1ccc(-c2cc(C(C)=O)c(C)n2CCC(=O)Nc2cc(C)ccc2OC)cc1	·	18µM*	·	16µM*	·
Cc1ccc(C23CC4CC(CC(CN)(C4)C2)C3)cc1	?	10µM*	-95*	6.5µM*	18µM*
COc1ccc(CNc2ccc3c(c2)ncn3-c2ccccc2OC)cc1	-18%	?	-91*	?	-9%
COc1ccc(Cn2c(SCc3ccc(C(=O)NC4CCCCC4)cc3)nc3ccncc32)cc1	·	16µM*	·	?	·
CCOC(=O)c1c(NC(=O)C(C)Sc2cccc[n+]2[O-])sc2c1CCN(Cc1ccccc1)C2 (stereo unspecified)	-1%	16µM*	-25	?	-6%
O=S(=O)(c1ccccc1)c1nc(-c2cccc(Cl)c2)oc1NCc1ccccc1	·	26µM*	·	?	·
O=C(CCNC(=O)c1ccc(Cl)cc1)Nc1cccc(S(=O)(=O)N2CCCCCC2)c1	-15%	-22%	?	?	-11%
CN(C)[C@@H]1CCC[C@H]1OC(=O)C(c1ccccc1)c1ccccc1	0%	?	-6	-23%	0%
CCN(CC)C(=O)C1=C(C)N(Cc2ccc(C(C)(C)C)cc2)C(=O)C(CC(=O)NCC2CCCCC2)C1 (stereo unspecified)	?	18µM*	-82*	13µM*	?
COc1ccc(C(=O)COC(=O)c2ccc3c(c2)OCCO3)c(OC)c1	-18%	?	-2	-18%	2%
SMILES	HT1080 IDH1KD tx	DT40 TDP1 no CPT	IL-1B inflam inh	DT40 TDP1 CPT	HT1080-NT tox
Cc1cc(C(=O)NCc2ccc(F)cc2)n(-c2ccccc2)n1	6%	7%	9	-27%	3%
Cc1ccccc1NC(=O)COc1ccc(Br)cc1CNCCCO	0%	-10%	-13	-2%	0%
Cc1ccc2oc(=O)cc(CN3CCN(C/C=C/c4ccccc4)CC3)c2c1	10%	16µM*	8	?	0%
S=C(NCCCN1CCOCC1)N1CCN(c2cccc(Cl)c2)CC1	?	18µM*	?	?	?
O=C1CC(C(=O)O)S/C(=N\N=C\c2ccc(Br)cc2)N1 (stereo unspecified)	-1%	14%	23	-9%	17%
COc1ccc(N(C)C(=O)c2cn(CC(C)C)c(=O)c3cc(OC)c(OC)cc23)cc1	-6%	?	-1	-5%	0%
CC(=O)c1ccc(S(=O)(=O)N2CCN(c3nc(-c4ccccc4)nc4ccccc34)CC2)cc1	·	?	·	-17%	·
CCCCNC(=O)C[C@@H]1C[C@@]2(C(=O)OC)CC(C)(C)CC=C2N(CCc2ccc(OC)c(OC)c2)C1=O	4%	?	?	?	1%
CN(C)c1ccc(CN2CCC(C(=O)NC(c3ccc(Cl)cc3)c3cnccn3)CC2)cc1 (stereo unspecified)	?	16µM*	?	21µM*	-22%
CCc1ccc(-n2c(SCC(=O)c3ccc4c(c3)NC(=O)CO4)nc3ccccc3c2=O)cc1	8%	21µM*	53	?	0%
COc1cc(C)ccc1OCCSc1nc2ccc(NC(=O)c3ccccc3F)cc2s1	·	-18%	·	?	·
COc1ccc(Cl)cc1N(CC(=O)NC1CC1)S(=O)(=O)c1ccc(C)c([N+](=O)[O-])c1	-13%	-19%	-9	-21%	-27%
Cn1c(=O)c2cc(NC(=S)NC3CCCCC3)ccc2n1Cc1cccc(C(F)(F)F)c1	-15%	?	-27	?	-17%
CCCCCCCCCC[n+]1cccc2cc(Cl)ccc21	·	1.3µM*	·	1.3µM*	·
Cc1onc(-c2ccccc2)c1C(=O)N/N=C/c1ccco1	2%	0%	14	-29%	-7%
Cc1ccc(CNc2nc3c(c(=O)n(C)c(=O)n3C)n2Cc2ccc(Cl)cc2)cc1	·	?	·	1%	·
Cc1ccc(/C=N/NC(=O)c2cccc(NC(=O)c3ccccc3Cl)c2)o1	-7%	?	-7	?	-11%
Cc1ccc(-c2noc(CSc3nnnn3C3CCCCC3)n2)cc1	-6%	?	9	21µM*	-14%
Cc1ccc(-c2cc(C(=O)NCCCN3CCOCC3)c3ccc(Cl)c(C)c3n2)cc1	1%	?	-64*	?	-2%
Cc1cccc(C)c1NC(=O)COc1ccc2c(C)c(Cc3ccccc3)c(=O)oc2c1C	7%	?	27	16µM*	5%
